# Test results from PubChem BioAssay AID1892 (NMMLSC, 2009).
# Among all 5,900 compounds or so, about 140 (2.4%) were called active. Many of the other results were omitted from the sample, so actives are more common in it than they were. Values without a mark were called inactive. No stated cut-off is given here; in the data, active means binding response below about 16% or above about 210%; inactive means in between.
# Target: Mitogen-activated protein kinase kinase kinase 2 (Homo sapiens) (UniProt Q9Y2U5)
# Assay: modulators of MEK5 binding to wildtype MEKK2, confirmation, biochemical, single concentration, multiplex bead flow cytometry (AID 1892)
# Conditions: Alexa488-MEK5 binding to MEKK2 WT, at 10 µM, actives lie on both sides
row,SMILES,binding response (% of control)
1,CCN1CCN(c2nc(Nc3cc(OC)ccc3OC)nc(Nc3cc(OC)ccc3OC)n2)CC1,148%
2,CCCCn1c(SCC(=O)NCCc2ccc(OC)c(OC)c2)nc2c1c(=O)n(C)c(=O)n2C,103%
3,CCOC(=O)c1cc2c(nc1NC(=S)Nc1ccccc1)CC(C)(CC)OC2 (stereo unspecified),101%
4,CCOc1ccc(S(=O)(=O)NCCCn2ccnc2)cc1NC(C)=O,100%
5,Cc1no[n+]([O-])c1COc1ccccc1/C=C1\NC(=S)NC1=O,99%
6,Cc1nn(-c2ccccc2)c(C)c1NC(=O)CCl,95%
7,COc1ccc(NC(=O)Cn2nnc(C(=O)NCCc3ccc(OC)c(OC)c3)c2N)cc1,98%
8,Cc1ccc(N(CCC(=O)O)S(=O)(=O)c2cccc(C(F)(F)F)c2)cc1,102%
9,COc1ccc(S(=O)(=O)Nc2ccc3oc(C)c(C(C)=O)c3c2)cc1,95%
10,CCCCOC(=O)c1ccc(N2C(=O)CC(N3CCN(C/C=C/c4ccccc4)CC3)C2=O)cc1 (stereo unspecified),124%
11,O=C1Nc2ccc(Br)cc2/C1=N/N=C/C1=C(N2CCOCC2)C(=C\c2ccccc2)/CC1,47%
12,O=C(c1ccco1)N1CCN(c2cccc(Cl)c2)CC1,93%
13,Cc1cccc(CN2CCC(CNC(=O)Nc3ccc(F)c(Cl)c3)CC2)c1,126%
14,Cc1cccc(-c2ncc(CN3CCC(CO)(CCCc4ccccc4)CC3)cn2)c1,131%
15,Cc1ccc(S(=O)(=O)/N=S(\C)C(C)C)cc1 (stereo unspecified),101%
16,COc1cccc(Nc2ncccc2C(=O)O)c1,97%
17,CN(C)c1ccc(/C=C2\NC(=S)N(Cc3ccccc3)C2=O)cc1,86%
18,CCCCCCCCCCOC(=O)Cn1c(COc2cccc(OC)c2)[n+](C)c2ccccc21,257% (active)
19,CN(c1ccccc1)c1ccc(/C=c2\s/c(=C(/C#N)C(=O)C(C)(C)C)n(Cc3ccco3)c2=O)cc1,73%
20,N#C/C(=C\C1=C(N2CCOCC2)C(=C\c2ccccc2)/CC1)C(=O)Nc1ccccc1F,10% [inhibitor] (active)
21,Cc1c(C#N)c2ncn(CC#N)c(=O)c2n1-c1ccccc1,99%
22,CC(=O)Nc1ccc(N2CCOCC2)c(C(=O)Nc2cccc(C)c2)c1,102%
23,CCO[C@H]1OC(C(=O)N2CCOCC2)=C[C@@H](c2ccc3c(c2)OCO3)[C@@H]1CCCO,101%

row,SMILES,binding response (% of control)
1,CCOC(=O)c1c(NC(=O)c2ccc(S(=O)(=O)N(C)CC3CCCO3)cc2)sc2c1CC(C)(C)NC2(C)C (stereo unspecified),121%
2,COc1cccc(C2CC(c3ccccc3)=NN2S(=O)(=O)c2ccccc2)c1OC (stereo unspecified),98%
3,CCOC(=O)N1CCN(CC(=O)n2c(C)c(C)c3ccccc32)CC1,93%
4,Cn1ccc(=Nc2ccc(NC(=O)c3ccc(N=c4ccn(C)c5ccc([N+](=O)[O-])cc45)cc3)cc2)cc1,152%
5,Cn1c(C(=O)NCCCN2CCCCC2)cc2sccc21,119%
6,COc1ccc(CNC(=O)C2CCN(S(C)(=O)=O)CC2)cc1,103%
7,Cc1ccc(S(=O)(=O)NC(=O)N2CCCC(C)(C)C2)cc1,101%
8,Cc1ccc(N2C(=O)CC(N3CCSCC3)C2=O)c(C)c1 (stereo unspecified),103%
9,CN1C(=O)/C(=C\c2ccc(-c3ccccc3)o2)SC1=S,23%
10,CCCn1c(=N)n(CC(=O)c2ccc(Cl)c(Cl)c2)c2ccccc21,144%
11,CC(C)(C)NC(=O)Cn1cnc([N+](=O)[O-])n1,96%
12,COc1ccc(CCNC(=O)CSc2nnc3ccc(-c4ccncc4)nn23)cc1,102%
13,CN(C)CCCNC(=O)c1cc(C(=O)Cc2ccc(Cl)cc2)c[nH]1,106%
14,CCN1CCN(CCNC(=O)c2ccc(/C=C3/Sc4ccccc4N(Cc4cccc(C)c4)C3=O)cc2)CC1,236% (active)
15,NC(N)=N/N=C/c1ccc(OCc2ccc(Cl)cc2Cl)cc1,234% (active)
16,CC(C)CC(=O)NC(=S)Nc1cc(C(=O)O)ccc1Cl,102%
17,CCCCNC(=O)N1CCCC(N(C)CCc2ccc(OC)c(OC)c2)C1 (stereo unspecified),103%
18,O=C(NCCCN1CCCCCC1)C1CC(=O)N(C2CCCC2)C1 (stereo unspecified),1% [inhibitor] (active)
19,Cc1ccc(C(=O)NC(=S)Nc2ccc3[nH]c(=O)[nH]c3c2)cc1C,101%
20,Cc1ccc(NC(=S)N(CCCN2CCCC2)Cc2cccn2Cc2ccc(Cl)cc2)cc1,160%
21,O=C(COC(=O)CNC(=O)c1ccco1)Nc1ccc(F)cc1,98%
22,COc1ccc(-c2[nH]ncc2CN(C)Cc2c(C)n[nH]c2C)c(OC)c1,108%
23,Cc1nc2cc(S(=O)(=O)C(F)(F)F)ccc2s1,106%

row,SMILES,binding response (% of control)
1,COc1cc(CC(=O)N/N=C/c2ccccc2)c([N+](=O)[O-])cc1OC,99%
2,C[N+](C)(C)CCNC(=O)c1c(O)c2c([nH]c1=O)CCCC2,101%
3,O=C(O)C1CCN(c2ccc([N+](=O)[O-])cc2[N+](=O)[O-])CC1,103%
4,C=CCn1c(=S)sc2c(=O)[nH]c(C)nc21,106%
5,O=C(NCCCN1CCCCCC1)c1ccc(N2CCCC2=O)cc1,156%
6,Cc1cccc(CSc2nnc(C)c(=O)n2N)c1,100%
7,Cc1ccc(CNC(=O)Cn2c(=O)c3sccc3n(Cc3cccc([N+](=O)[O-])c3)c2=O)cc1,103%
8,N=C1/C(=C/c2cccn2-c2cccc([N+](=O)[O-])c2)C(=O)N=C2SC=CN12,99%
9,COCC(C)NC(=O)COc1nncc2ccccc12 (stereo unspecified),96%
10,COc1cc(-c2nnc(Cn3cc(C(F)(F)F)ccc3=O)o2)cc(OC)c1OC,103%
11,COCCN1C=C2C(=O)C(C)(OC(=O)C3CCCC3)C(=O)C=C2C=C1c1ccsc1 (stereo unspecified),96%
12,COc1ccccc1N=C(C)C1=C(O)COC1=O,106%
13,CCC(C)OC(=O)C(C)Oc1ccc(-c2ccccc2)cc1 (stereo unspecified),106%
14,N=c1c2c(-c3ccccc3)c(-c3ccccc3)n(Cc3ccccc3)c2ncn1CCCO,134%
15,Cc1cc(Cl)ccc1OCc1nc(-c2ccncc2)no1,80%
16,COc1cc(C)nc(N2CCCC(C(=O)NCC(C)C)C2)n1 (stereo unspecified),97%
17,COC(=O)C1=NN(c2ccccc2)C2C(=O)N(c3ccccc3OC)C(=O)C12 (stereo unspecified),97%
18,C=CCN1C=C2C(=O)C(C)(OC(=O)CCc3ccccc3)C(=O)C=C2C=C1c1ccc(C#N)cc1 (stereo unspecified),98%
19,Cc1ccc(C)c(CN2CCC(CNC(=O)Nc3ccc(C)c(F)c3)CC2)c1,146%
20,Cn1c(SCc2nc3ccccc3s2)nnc1-c1ccc2c(c1)OCO2,102%
21,c1ccc2c(c1)C(=NC1CCCCC1)NC2=NC1CCCCC1,125%
22,CCN(CC)CCOc1ccc2c(c1)C(=NNC(=O)c1ccccn1)c1cc(OCCN(CC)CC)ccc1-2,210% (active)
23,O=C(O)c1cccnc1NC1CCCC1,109%

row,SMILES,binding response (% of control)
1,CCC(=C/c1sc2ccc3ccccc3c2[n+]1C)/C=C1\Sc2ccc3ccccc3c2N1C,13% [inhibitor] (active)
2,O=C(Nc1ccc2ccccc2c1)Nc1ccc2snnc2c1,155%
3,CCCCN1C(=O)/C(=C(/C#N)C(N)=O)c2ccccc21,102%
4,Cc1ccccc1CCN(CC(=O)NC1CCCCC1)C(=O)c1csnn1,96%
5,COc1cc(-c2nc(-c3ccncc3)no2)cc(OC)c1OC,104%
6,CC(C)(C)c1nnc(NC(=O)C2c3ccccc3Oc3ccccc32)s1,93%
7,O=C(CCCO)N/N=C/c1cc(Br)ccc1O,106%
8,CCCCCCCCCCOC(=O)Cn1c(COc2ccc(C)cc2)[n+](C)c2ccccc21,217% (active)
9,CCc1ccc2nc(Nc3ncc(C(C)=O)c(C)n3)nc(C)c2c1,103%
10,O=c1c2ccccc2c(-c2ccccc2)nn1Cc1ccccc1,100%
11,CCCN(CCC)c1nc2c(C)cccn2c(=O)c1/C=C1/SC(=S)N(Cc2ccco2)C1=O,85%
12,Cn1c(=NC(=O)CSCC(=O)N2CCOCC2)sc2ccccc21,90%
13,CN1CCN(/N=C/c2ccc(C#N)cc2)CC1,92%
14,CN(C)CCCNC(=O)/C=C/c1ccc(OCc2c(F)cccc2Cl)cc1,150%
15,O=C(/C=C/Nc1ccccc1)c1cnc(-c2ccccc2)s1,107%
16,CCOc1cc(C2C(C(=O)OC)=CN(C3CCCC3)C=C2C(=O)OC)cc(Br)c1O,108%
17,CC1CCN(C2=NC(=O)/C(=C/c3cn[nH]c3-c3ccccc3)S2)CC1,94%
18,O=C(NCCN1CCOCC1)[C@H](Cc1ccccc1)N1C(=O)c2ccccc2C1=O,103%
19,CCn1c(NC(=O)c2ccccc2)c(-c2cccs2)c(=O)c2ccccc21,102%
20,O=C(CN1C(=O)c2cccnc2Oc2ccc(Cl)cc21)Nc1ccc(F)cc1,99%
21,CCc1ccc(-c2nn(-c3ccccc3)cc2CSC(=N)N)cc1,210% (active)
22,Cc1ccccc1C(=O)NNC(=O)CN1C(=O)c2ccccc2C1=O,92%
